Mcl1-Bid inh: disrupts binding of human Mcl-1 to Bid peptide. TR-FRET Mcl-1/Bid-Dy647 peptide binding, 1536-well. actives 0.97% (n = 220,000). inhibition, % at 21.7 µM;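 active = compounds that cut the binding signal by more than half at the single screening dose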;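 note: His-tagged Mcl-1 with europium anti-His antibody binding Bid BH3 peptide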
Target sequence (Q07820 whole entry, looked up): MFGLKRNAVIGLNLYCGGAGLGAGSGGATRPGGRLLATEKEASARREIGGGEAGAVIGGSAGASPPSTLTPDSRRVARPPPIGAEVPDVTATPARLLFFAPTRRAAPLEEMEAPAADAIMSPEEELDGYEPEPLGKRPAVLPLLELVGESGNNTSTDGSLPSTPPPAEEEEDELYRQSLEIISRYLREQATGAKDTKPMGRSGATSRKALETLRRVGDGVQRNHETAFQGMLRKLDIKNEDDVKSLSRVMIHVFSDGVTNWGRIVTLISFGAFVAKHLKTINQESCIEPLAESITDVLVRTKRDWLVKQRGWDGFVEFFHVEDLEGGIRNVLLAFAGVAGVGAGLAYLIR
14-3-3 Bad PPI: disrupts binding of bovine 14-3-3 zeta to phospho-Bad peptide. TR-FRET 14-3-3zeta/Dy647-pBad peptide displacement, 1 h. actives 0.71% (n = 220,000). inhibition, % at 21.7 µM. AID 781;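 active = inhibition above about 70%, limit read from the data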
Target sequence (P63103 whole entry, looked up): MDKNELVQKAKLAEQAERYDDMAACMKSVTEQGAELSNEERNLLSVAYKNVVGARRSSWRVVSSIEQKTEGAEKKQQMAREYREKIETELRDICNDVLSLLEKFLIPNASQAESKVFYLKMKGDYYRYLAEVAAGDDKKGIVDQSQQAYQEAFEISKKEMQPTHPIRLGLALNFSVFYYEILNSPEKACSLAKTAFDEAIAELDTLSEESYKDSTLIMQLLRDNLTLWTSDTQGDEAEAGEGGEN
Mcl1-Noxa inh: disrupts binding of human Mcl-1 to Noxa peptide. Q07820. TR-FRET Mcl-1/Noxa peptide binding, 2 h. AID 1022. actives 1.5% (n = 220,000). inhibition, % at 21.7 µM;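 active = compounds that cut the protein-peptide binding signal by more than 50% relative to plate controls in a single-dose test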;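 note: His-tagged Mcl-1 with rhodamine Noxa BH3 peptide and terbium anti-His antibody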
Mcl-1 Bim block: disrupts Bim peptide binding to human Mcl-1 | Q07820 | Bead-based flow cytometry, Bim peptide-Mcl-1 binding | inhibition, % at 10 µM | actives 0.1% (n = 190,000) | AID 1009; in the data active = inhibition above about 40%
p47phox inh: p47phox (human) inhibition; P14598; p47phox/p22phox peptide binding, fluorescence polarization, 2 h; inhibition, % at 24.7 µM; actives 0.53% (n = 220,000); AID 1274;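 active = inhibition above about 30%, limit read from the data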
Calpain2 inh: inhibitors of pig calpain II; purified calpain II, fluorogenic peptide substrate, 30 min; inhibition, % at 16 µM; actives 0.37% (n = 220,000);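 active = inhibition above about 50%, limit read from the data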
A number is an active result; - = inactive; . = not tested or not shown; [ ] = remark or other dose. Shown are actives, neighbours in structure and some others; about 3.4% of the full set was active somewhere.

SMILES	Mcl1-Bid inh	14-3-3 Bad PPI	Mcl1-Noxa inh	Mcl-1 Bim block	p47phox inh	Calpain2 inh
CN(C1=NC(=O)CS1)c1ccc(O)cc1	97	-	-	.	-	-
O=S1(=O)CCN(Cc2ccc(Cl)c(Cl)c2)CC1	-	-	-	-	-	-
O=C(COc1ccc(F)cc1)NN1C(=O)CSC1=S	-	-	-	-	-	52
COc1ccc(OCCNC(=O)c2ccccc2OCC(=O)N2CCCCC2)cc1	-	-	-	68	-	-
O=C(NCC(=O)N1CC(O)CC1C(=O)N1CCCC1C(=O)OCc1ccccc1)OCc1ccccc1 (stereo unspecified)	-	-	-	-	-	-
COc1ccc(C(=O)Nc2ccccc2C(=O)NC(Cc2ccc(O)cc2)C(=O)NNC(=O)c2ccccc2)cc1 (stereo unspecified)	-	-	-	-	-	-
Cc1c(C(=O)NCc2cccs2)oc2ccc(S(=O)(=O)N3CCOCC3)cc12	-	-	-	-	-	-
Cc1cccc(N2C(S)=C(C#N)C(=O)NC2c2ccco2)c1 (stereo unspecified)	-	-	-	-	-	-
COc1ccccc1/C=C(/C(=O)OCC(=O)Nc1ccc(N(C)C)cc1)c1ccccc1	-	-	69	-	-	-
OC(CNCc1ccccc1Cl)C(F)(F)F (stereo unspecified)	-	82.4	-	-	-	-
CC(NS(C)(=O)=O)C(c1cccs1)N1CCN(C)CC1 (stereo unspecified)	-	-	-	-	-	-
O=C(COC(=O)c1cc(-c2ccco2)nc2ccccc12)NCc1ccccc1	-	-	-	-	-	-
CCOCCCNc1ccc(N2C(=O)C3CCCCC3C2=O)cc1[N+](=O)[O-] (stereo unspecified)	-	-	-	-	-	59
O=[N+]([O-])c1cccnc1NCc1cccs1	-	-	-	-	-	-
O=C(CN1C(=O)CSc2ccc(S(=O)(=O)N3CCOCC3)cc21)NCc1cccnc1	-	-	54.5	-	-	-
CCCc1ccc(OCc2ccccc2)c2c(=O)cc(C(=O)OCC)oc12	-	-	-	.	-	-
O=C(C1=C(O)C(=O)N(c2ncccn2)C1c1cccc(Cl)c1)c1ccco1 (stereo unspecified)	-	-	63	-	-	-
CNc1cccccc1=S	-	-	58	-	-	-
Cc1ccc2c(c1C)NC(C(=O)O)C1CC=CC21 (stereo unspecified)	96	-	99	-	-	-
CCOC(=O)c1ccc2c(c1)C1C=CCC1C(C(=O)O)N2 (stereo unspecified)	62	-	104	-	-	-
Fc1ccc(-c2cc3nc(-c4ccccc4)cc(N4CCN(CCN5CCOCC5)CC4)n3n2)cc1	-	-	-	-	-	-
COc1ccc(OC)c(S(=O)(=O)Nc2ccc(O)c3ccccc23)c1	-	-	51	-	-	-
CC1(C)Cc2c(sc3nc(C4CC4)n(N)c(=O)c23)CO1	-	-	-	.	-	-
O=C(CN1C(=O)NC2(CCSC2)C1=O)NCc1ccccc1 (stereo unspecified)	-	-	-	-	-	-
O=C(Nc1ccc(OC(F)F)cc1)c1ncc(Cl)c(Cl)c1Cl	-	98	-	-	-	-
SMILES	Mcl1-Bid inh	14-3-3 Bad PPI	Mcl1-Noxa inh	Mcl-1 Bim block	p47phox inh	Calpain2 inh
Cc1ccc(CN2CCN(/N=C/c3sccc3C)CC2)c(C)c1	-	-	-	-	-	-
O=C(Oc1cccc(C(=S)N2CCOCC2)c1)c1cc([N+](=O)[O-])cc([N+](=O)[O-])c1	-	-	-	-	-	-
O=C(OCCN1C(=O)c2ccccc2C1=O)c1ccccc1	-	-	-	-	-	-
COc1ccc(-c2csc(Nc3ccc(S(N)(=O)=O)cc3)n2)cc1	-	70[fluorescence artefact?]	53	-	-	-
O=C1/C(=C/c2cccs2)SC(=S)N1NS(=O)(=O)c1ccccc1	-	-	-	.	-	-
Cc1cc(CNC(=O)COc2ccc(F)cc2Cl)cc(C)c1O	-	-	-	-	-	-
O=C(OCCN1C(=O)c2ccccc2C1=O)c1ccc(S(=O)(=O)N2CCCCCC2)cc1	-	-	-	-	-	68.4
Cc1ccc(NC(=O)CSc2nc3ccccc3c3nc4ccccc4n23)cc1	62	-	-	-	-	-
CC(=O)Nc1ccc(C2=NNC(=Nc3ccc(S(=O)(=O)N4CCOCC4)cc3)SC2)cc1	-	-	80.2	.	-	-
COc1ccc(N2CCN(C(c3cccs3)C(C)NS(C)(=O)=O)CC2)cc1 (stereo unspecified)	-	-	-	-	-	51
Cc1ccc(NC(=O)c2ncc(Cl)c(Cl)c2Cl)cc1C	-	-	-	-	-	-
CC(=O)Oc1cccc(N2C(=O)c3ccc(C(=O)Nc4c[nH]c(=O)[nH]c4=O)cc3C2=O)c1	-	-	-	-	-	-
CC(C)C(=O)O/N=C(\N)c1ccc(Oc2ccc(Cl)cc2)c([N+](=O)[O-])c1	-	-	-	.	-	-
O=c1cc(O)c2ccc(O)cc2o1	-	-	-	-	-	-
CCc1ccc(Nc2nnc(SCC(=O)Nc3sccc3C(N)=O)s2)cc1	-	-	53	-	-	-
Cc1ccc(NC(=O)c2noc3c2CCC3)cc1C	-	-	53.6	-	-	-
COCCN(C(=S)Nc1ccccc1OC)C(C)c1cccs1 (stereo unspecified)	-	-	-	-	-	-
CCn1c(SCC(=O)c2cccs2)nnc1-c1cccs1	-	-	-	-	-	-
CC1=NNC(=O)C1CCC(=O)N/N=C(\C)c1ccccc1 (stereo unspecified)	-	-	-	-	-	-
O=C1C=C(Nc2ccccc2)c2ccccc2C1=O	-	-	-	-	-	-
O=C(c1ccccc1O)N1CCOCC1	-	-	-	.	-	-
Oc1c(Cl)cc(Cl)cc1C(C#Cc1ccccc1)N1CCOCC1 (stereo unspecified)	-	-	-	-	-	53
O=C(NCCCN1CCOCC1)c1ccccc1	-	80.7	-	-	-	-
CN(Cc1cnn(C)c1)Cc1nc(Cc2ccccc2Cl)no1	-	-	-	-	42.9	-
O=C(NNC(=O)c1nn(-c2ccc(F)cc2)ccc1=O)c1ccccc1Cl	-	-	-	.	-	-
N=c1c(C(=O)NCC2CCCO2)cc2c(=O)n3ccccc3nc2n1Cc1cccnc1 (stereo unspecified)	-	-	-	-	-	-
O=C(O)c1ccc(-c2nc(-c3ccc(Cl)c(Cl)c3)cs2)cc1	-	-	-	-	-	-
CCCOc1ccc(-c2c(C(=O)N/N=C/c3ccc(OC)cc3)nnn2-c2nonc2N)cc1	-	-	-	55.0	-	-
